Molecules are shown by their SMILES. Values without a mark were called inactive. Calls of active or inactive are those of the source. Rule as the data show it: active = inhibition above about 50%; inactive = the rest.

The target of the test is Vascular endothelial growth factor receptor 2 (Homo sapiens) (UniProt P35968). As to the kind of experiment: Biochemical primary assay, inhibitors of H. sapiens VEGFR2, LANCE Ultra time-resolved FRET readout, NPC library (AID 1117353). Particulars: LANCE Ultra TR-FRET kinase assay; at 20 µM (top of the series). A general note: In TR-FRET formats the signal depends on donor and acceptor labels being close together.
Sequence of Vascular endothelial growth factor receptor 2 (Homo sapiens) (P35968 whole entry, looked up): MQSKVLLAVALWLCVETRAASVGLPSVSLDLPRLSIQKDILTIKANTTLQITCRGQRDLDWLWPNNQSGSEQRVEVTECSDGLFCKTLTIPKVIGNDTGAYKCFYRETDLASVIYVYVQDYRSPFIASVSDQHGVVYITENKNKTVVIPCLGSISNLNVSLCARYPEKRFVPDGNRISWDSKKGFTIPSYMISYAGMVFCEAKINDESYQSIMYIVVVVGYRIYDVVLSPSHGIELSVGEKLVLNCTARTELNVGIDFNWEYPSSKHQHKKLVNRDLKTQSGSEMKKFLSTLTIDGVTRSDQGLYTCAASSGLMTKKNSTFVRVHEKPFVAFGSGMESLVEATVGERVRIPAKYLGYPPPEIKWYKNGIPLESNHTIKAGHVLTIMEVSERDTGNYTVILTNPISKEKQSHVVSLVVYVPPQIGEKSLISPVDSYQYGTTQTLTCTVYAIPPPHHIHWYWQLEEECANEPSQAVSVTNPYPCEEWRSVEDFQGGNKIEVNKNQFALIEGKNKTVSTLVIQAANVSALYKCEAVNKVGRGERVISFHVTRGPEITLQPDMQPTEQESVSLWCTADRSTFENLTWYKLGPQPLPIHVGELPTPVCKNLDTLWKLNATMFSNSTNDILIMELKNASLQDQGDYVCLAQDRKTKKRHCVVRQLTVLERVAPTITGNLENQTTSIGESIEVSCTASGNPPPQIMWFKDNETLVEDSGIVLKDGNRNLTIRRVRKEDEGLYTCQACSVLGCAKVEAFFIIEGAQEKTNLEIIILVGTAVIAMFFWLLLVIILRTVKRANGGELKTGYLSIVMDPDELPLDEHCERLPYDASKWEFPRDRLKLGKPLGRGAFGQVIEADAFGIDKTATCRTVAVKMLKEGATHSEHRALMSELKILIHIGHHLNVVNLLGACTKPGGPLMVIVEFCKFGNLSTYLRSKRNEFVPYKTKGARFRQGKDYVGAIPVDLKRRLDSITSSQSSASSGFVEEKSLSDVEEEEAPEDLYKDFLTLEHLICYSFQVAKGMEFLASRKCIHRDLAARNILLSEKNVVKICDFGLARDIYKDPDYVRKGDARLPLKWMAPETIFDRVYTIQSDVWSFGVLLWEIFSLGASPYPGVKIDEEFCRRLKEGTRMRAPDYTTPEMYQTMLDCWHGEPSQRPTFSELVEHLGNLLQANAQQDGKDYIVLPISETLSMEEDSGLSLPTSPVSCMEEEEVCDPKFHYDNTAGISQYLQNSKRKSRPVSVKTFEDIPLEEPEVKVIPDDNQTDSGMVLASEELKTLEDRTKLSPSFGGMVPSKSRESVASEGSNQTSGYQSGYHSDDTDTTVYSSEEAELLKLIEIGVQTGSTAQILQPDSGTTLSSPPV
With `Cc1nc2ccc(CN(C)c3ccc(C(=O)N[C@@H](CCC(=O)O)C(=O)O)s3)cc2c(=O)[nH]1`, the inhibition (in general, the drop in the measured response relative to a control, in per cent) was 7.13%. As for `COc1ccc2cc1Oc1ccc(cc1)C[C@H]1c3c(cc4c(c3Oc3cc5c(cc3OC)CCN(C)[C@@H]5C2)OCO4)CCN1C`, the figure is 30.3%; as for `CCC1=C[C@@H]2CN(C1)Cc1c([nH]c3ccccc13)[C@@](C(=O)OC)(c1cc3c(cc1OC)N(C)[C@H]1[C@@](O)(C(=O)OC)[C@H](OC(C)=O)[C@]4(CC)C=CCN5CC[C@]31[C@@H]54)C2`, -20.3%. As for `COC(=O)Nc1nc2ccc(S(=O)c3ccccc3)cc2[nH]1` (configuration not stated), the figure is 8.1%. As for `COC(=O)[C@H]1[C@H]2C[C@@H]3c4[nH]c5cc(OC)ccc5c4CCN3C[C@H]2C[C@@H](OC(=O)/C=C/c2ccc(O)c(OC)c2)[C@@H]1OC`, the figure is 16.4%. `Cc1ccc2nc(N)[nH]c(=O)c2c1Sc1ccncc1`: the inhibition was -56.2%.

Take `CNC(=O)c1ccccc1Sc1ccc2c(/C=C/c3ccccn3)n[nH]c2c1`: the inhibition is 100% (active). For `CCCOc1ccc2nc(NC(=O)OC)[nH]c2c1`, the inhibition is 10.2%. As to `CSc1ccc2c(c1)C(N1CCN(C)CC1)Cc1ccccc1S2` (configuration not stated), the inhibition is -11.8%. On to `Cc1cc(O)c2ccccc2c1O`, for which the inhibition is 50% (active).

Take `C[C@@]12C(=O)OC(=O)[C@]1(C)C1CCC2O1`: the inhibition is -15.1%.

For `CC(C)(C)C1CCC(CC2=C(O)c3ccccc3C(=O)C2=O)CC1` (configuration not stated), the inhibition was -21.1%. As for `CCCSc1ccc2nc(NC(=O)OC)[nH]c2c1`, the figure is -6.58%; as for `Cc1nc(N)nc(N)c1-c1ccc(Cl)c(Cl)c1`, -0.1%; as for `O=C(O)c1ccc(-n2nc(-c3ccccc3O)nc2-c2ccccc2O)cc1`, -16.1%. For `CC(C)(C)C(=O)OCOP(=O)(COCCn1cnc2c(N)ncnc21)OCOC(=O)C(C)(C)C` the value was -10.9%. Turning to `COC(=O)Nc1nc2ccc(C(=O)c3ccccc3)cc2[nH]1`, the inhibition is 74.1% (active). For `S=c1nc[nH]c2nc[nH]c12` the value was 15.9%. For the compound `COc1cccc2c1C(=O)c1c(O)c3c(c(O)c1C2=O)C[C@@](O)(C(C)=O)C[C@@H]3O[C@H]1C[C@H](N)[C@H](O)[C@H](C)O1`, the inhibition is 14%. As for `CCCN(CCC)C(=O)C(CCC(=O)OCCCN1CCN(CCOC(=O)Cc2c(C)n(C(=O)c3ccc(Cl)cc3)c3ccc(OC)cc23)CC1)NC(=O)c1ccccc1` (configuration not stated), the figure is -17.9%; as for `COc1ccc(-c2ccc3cc(C(=O)O)ccc3c2)cc1C12CC3CC(CC(C3)C1)C2`, 96.3% (active); as for `[O-][n+]1ccccc1SSc1cccc[n+]1[O-]`, -17.4%. For `COc1cc(-c2ccc(=O)[nH]n2)ccc1OC(F)F` the value was -22.3%; for `NC(=NCCCCCCN=C(N)/N=C(\N)Nc1ccc(Cl)cc1)/N=C(\N)Nc1ccc(Cl)cc1`, -1.66%; for `CC(=O)[C@]1(O)Cc2c(O)c3c(c(O)c2[C@@H](O[C@H]2C[C@H](N)[C@H](O)[C@H](C)O2)C1)C(=O)c1ccccc1C3=O`, -143%.

Take `CCCCc1oc2ccccc2c1C(=O)c1cc(I)c(OCCN(CC)CC)c(I)c1`: the inhibition was 22.9%. In the case of `COC(=O)c1nc(Cl)c(Cl)nc1N`, the inhibition was 6.09%. In the case of `COC(=O)Nc1nc2ccc(Sc3ccccc3)cc2[nH]1`, the inhibition was 6%.

Regarding `CC[C@]1(O)C[C@H]2CN(CCc3c([nH]c4ccccc34)[C@@](C(=O)OC)(c3cc4c(cc3OC)N(C=O)[C@H]3[C@@](O)(C(=O)OC)[C@H](OC(C)=O)[C@]5(CC)C=CCN6CC[C@]43[C@@H]65)C2)C1`, the inhibition is -11.3%. As for `Oc1c(Cl)cc(Cl)c2cccnc12`, the figure is -23.4%. As for `COc1ccc(-c2nc3ccc(C4=NNC(=O)CC4C)cc3[nH]2)cc1` (configuration not stated), the figure is -36.5%; as for `CC(C)C[C@H](NC(=O)[C@H](CCc1ccccc1)NC(=O)CN1CCOCC1)C(=O)N[C@@H](Cc1ccccc1)C(=O)N[C@@H](CC(C)C)C(=O)[C@@]1(C)CO1`, 21.4%.

On to `CCCCCCCCCCCCCC[N+](C)(C)C`, for which the inhibition is 11.2%. As for `O=c1[nH]c(=O)n([C@H]2C[C@H](O)[C@@H](CO)O2)cc1C(F)(F)F`, the figure is -17.7%; as for `CC(=O)Oc1ccc(C2(c3ccc(OC(C)=O)cc3)Oc3ccccc3NC2=O)cc1`, -14.8%. As for `Nc1ccc2cc3ccc(N)cc3nc2c1`, the figure is -25.5%.

With `O=C(NOCC1CC1)c1ccc(F)c(F)c1Nc1ccc(I)cc1Cl`, the inhibition is 12.4%.

For the origin of these results see PubChem BioAssay AID1117353 (Cheminformatics & Chemogenomics Research Group (CCRG), …, 2015).
